Structures are written as SMILES. Records with an inconclusive call do not appear. Entries that show only a call come without a potency. Active and inactive are the calls of the source. The call rests on the fitted dose curve; in most records, active means well fitted inhibition curve with a large enough effect; inconclusive means small, poorly fitted or top-dose-only effect; inactive means flat fitted curve, though single readings scatter.
Potency means the concentration at half of the fitted maximal effect.

This assay concerns Zika virus NS2B-NS3 protease. Nature of the assay: Primary screen GU AMC qHTS for Zika virus inhibitors (AID 1347154). Further: nearly all actives have a fitted effect of over 70% in size. The settings on record: Zika NS2B-NS3 unlinked protease, AMC fluorogenic substrate; series mostly up to 54.1 µM. The gist of the method: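 Fluorogenic AMC-substrate cleavage by noncovalent NS2B-NS3 protease complex (25 nM, pH 8.0 Tris buffer with Tween 20) followed for 15 minutes at room temperature (~20% conversion). Percent inhibition from ex340/em450 signal change, fitted by 4-parameter Hill equation.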
Turning to `COc1ccc(C(Cl)=C(c2ccc(OC)cc2)c2ccc(OC)cc2)cc1`, the Potency entry is “inactive”.

Take `O=C1C(O)=C(O)C(=O)C(O)=C1O`: the Potency entry is “inactive”.

`O=C1C(=O)c2ccccc2C(O)=C1C1CCC(c2ccc(Cl)cc2)CC1` (stereo not given): the Potency entry was “inactive”.

With `OC[C@H]1O[C@@H](Oc2ccc(O)cc2)[C@H](O)[C@@H](O)[C@@H]1O`, the Potency entry was “inactive”.

For the compound `C[N+]1(CC2COC(c3ccccc3)(C3CCCCC3)O2)CCCCC1` (stereo not given), the Potency result is “inactive”.

For `O=c1[nH]c(=O)n([C@H]2C[C@H](O)[C@@H](CO)O2)cc1F`, the Potency entry is “inactive”.

Turning to `CCCN(CCc1cccs1)[C@H]1CCc2c(O)cccc2C1`, the Potency entry is “inactive”.

With `CCOC(=O)c1ccc(N)cc1`, the Potency entry was “inactive”.

For `Cc1cccc(C)c1NC(=O)CN1CCCCCC1`, the Potency entry was “inactive”.

Regarding `CC[N+](C)(CC)CCOC(=O)C(O)(c1ccccc1)C1CCCCC1` (stereo not given), the Potency result was “inactive”.

For `C[C@H]1[C@H]2CC[C@H]3[C@@H]4CC=C5C[C@@H](N(C)C)CC[C@]5(C)[C@H]4CC[C@]23CN1C`, the Potency entry was “inactive”.

As for `C=C[C@H]1CN2CC[C@H]1C[C@H]2[C@H](O)c1ccnc2ccc(OC)cc12`, the Potency entry is “inactive”.

As for `Oc1c(Cl)cc(Cl)c(Cl)c1Cc1c(O)c(Cl)cc(Cl)c1Cl`, the Potency was 7.94 µM (active).

Take `O=C1OC(CN2CCOCC2)CN1/N=C/c1ccc([N+](=O)[O-])o1` (stereo not given): the Potency entry was “inactive”.

On to `CC[C@]12CCCN3CCc4c(n(c5ccccc45)C(=O)C1)[C@@H]32`, for which the Potency entry is “inactive”.

With `C[C@@H](O)[C@H]1C(=O)N2C(C(=O)O)=C([C@H]3CCCO3)S[C@H]12`, the Potency entry is “inactive”.

Take `C#C[C@]1(O)CC[C@H]2[C@@H]3CCC4=CC(=O)CC[C@@H]4[C@H]3CC[C@@]21CC`: the Potency entry was “inactive”.

On to `CN(C)CCN1C(=O)c2ccccc2N(C)c2ccccc21`, for which the Potency entry is “inactive”.

With `CC(C)[N+](C)(C)CC(O)COc1cccc2ccccc12` (stereo not given), the Potency result was “inactive”.

`Cc1ccc(S(=O)(=O)NC(=O)NC2CCCC2)cc1`: the Potency entry was “inactive”.

Consider `Cc1ccc(-c2ncc(Cl)cc2-c2ccc(S(C)(=O)=O)cc2)cn1`, for which the Potency result is “inactive”.

With `C/C=C/C=N/NC(=O)c1ccncc1`, the Potency entry was “inactive”.

As for `CCN1CCN(C(=O)N[C@@H](C(=O)N[C@@H]2C(=O)N3C(C(=O)O)=C(CSc4nnnn4C)CS[C@H]23)c2ccc(O)cc2)C(=O)C1=O`, the Potency entry was “inactive”.

Regarding `CCN(CC)CCOc1ccccc1C(=O)CCc1ccccc1`, the Potency entry was “inactive”.

On to `COc1cc(C)nc(-n2nc(C)cc2OC)n1`, for which the Potency result is “inactive”.

Turning to `CC(=O)Nc1ccc(CC(=O)O)cc1`, the Potency entry is “inactive”.

Regarding `CC(O)Cn1cnc2c1c(=O)n(C)c(=O)n2C` (stereo not given), the Potency entry is “inactive”.

Consider `CC(C(=O)O)c1cccc(Oc2ccccc2)c1` (stereo not given), for which the Potency entry is “inactive”.

In the case of `NCCNc1cccc2ccccc12`, the Potency was 14.4 µM (active).

For `C[N+]1(C)CCC(=C(c2ccccc2)c2ccccc2)CC1`, the Potency entry was “inactive”.

For `COc1ccccc1N1CCN(CCCCNC(=O)c2ccc(-c3ccc(C(C)=O)cc3)cc2)CC1`, the Potency result was “inactive”.

In the case of `O=C1[C@H](CC[C@H](O)c2ccc(F)cc2)[C@@H](c2ccc(O)cc2)N1c1ccc(F)cc1`, the Potency entry is “inactive”.

`CCCCCCCC/C=C\CCCCCCCCN`: the Potency result was “inactive”.

Regarding `O=C(O)Cc1csc(-c2ccc(Cl)cc2)n1`, the Potency entry is “inactive”.

In the case of `CN1CCN(CCC(=O)N2c3ccccc3Sc3ccc(C(F)(F)F)cc32)CC1`, the Potency result is “inactive”.

For the compound `O=C(NC1CCN(CCc2c[nH]c3ccccc23)CC1)c1ccccc1`, the Potency entry was “inactive”.

As for `CCCCNc1ccc(C(=O)OCCOCCOCCOCCOCCOCCOCCOCCOCCOC)cc1`, the Potency entry is “inactive”.

Regarding `CCC1Nc2cc(Cl)c(S(N)(=O)=O)cc2S(=O)(=O)N1` (stereo not given), the Potency result is “inactive”.

Consider `O=C(N/N=C/c1ccc([N+](=O)[O-])o1)c1ccc(O)cc1`, for which the Potency result is “inactive”.

Take `CCc1cc(Cl)c(OC)c(C(=O)NC[C@@H]2CCCN2CC)c1O`: the Potency entry is “inactive”.

For the origin of these results see PubChem BioAssay (NCATS).
